From PubChem BioAssay (Tox21)
Activity calls are given as the source filed them. A call without a number means that no potency is given here. Unless noted, calls come from the whole dose curve; as a rule, active = well fitted curve in the direction sought with a large enough effect in the repeat runs; inconclusive = weak or mixed curves; inactive = no such curve, though single readings can be large; an effect the other way counts as inactive or inconclusive.

Experiments:
[1] = qHTS assay to identify small molecule antagonists of the thyroid receptor (TR) signaling pathway - cell viability counter screen (AID 743064); note: nearly all actives have a fitted effect of over 50% in size; note: potency is the fitted concentration of half-maximal effect
Method in brief: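 Compounds were tested on GH3.TRE-Luc cells in the presence of T3 at 1 nM final. Following 23.5 h at 37 °C, cell viability was quantified by CellTiter-Fluor.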

[2] = qHTS assay to identify small molecule antagonists of the thyroid receptor (TR) signaling pathway (AID 743065); note: nearly all actives have a fitted effect of over 55% in size; note: potency is the fitted concentration of half-maximal effect
Method in brief: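 Antagonism measured as loss of luciferase signal in GH3 cells stably carrying a TRE-luciferase reporter, co-treated with compound and T3 (1 nM final) for 23.5 h at 37 C. Viability was read in the same well by CellTiter-Fluor.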

[3] = biological target: Estrogen receptor (Homo sapiens) (UniProt P03372); test: qHTS assay to identify small molecule antagonists of the estrogen receptor alpha (ER-alpha) signaling pathway (AID 743069; active = well fitted curve in the direction sought with a large enough effect in the signal ratio in the repeat runs, not every such curve was filed as active; inconclusive = weak or mixed curves, or effect the other way; inactive = no such curve, though single readings can be large or run the other way; the % refers to the signal ratio; note: potency is the fitted concentration of half-maximal effect)
Method in brief: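 Fluorescence intensity from a beta-lactamase FRET substrate served as the read-out. Cells: HEK293 with stably integrated ER-alpha-UAS-bla reporter. Agonist 17beta-estradiol was co-added with compounds; incubation 18 hr at 37C, substrate 2 hr at room temperature.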

[4] = qHTS assay to identify small molecule antagonists of the estrogen receptor alpha (ER-alpha) signaling pathway using the BG1 cell line - cell viability counter screen (AID 743081);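 note: compound given together with 17beta-estradiol as the ER stimulus; series mostly up to about 70 µM; nearly all actives have a fitted effect of over 45% in size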
Aromatase (Homo sapiens) = Aromatase (Homo sapiens) (UniProt P11511); test: qHTS assay to identify aromatase inhibitors (AID 743083); note: nearly all actives have a fitted effect of over 55% in size; note: potency is the fitted concentration of half-maximal effect
[5] = system: thyroid hormone receptor (rat, GH3 cells); test: qHTS assay to identify small molecule agonists of the thyroid receptor (TR) signaling pathway (AID 743066; calls by dose curve)
[6] = qHTS assay to identify small molecule antagonists of the estrogen receptor alpha (ER-alpha) signaling pathway - cell viability counter screen (AID 743074; calls by dose curve; note: nearly all actives have a fitted effect of over 45% in size)
[7] = biological target: Estrogen receptor (Homo sapiens) (UniProt P03372); test: qHTS assay to identify small molecule agonists of the estrogen receptor alpha (ER-alpha) signaling pathway (AID 743075; calls by dose curve)

Sequence of Estrogen receptor (Homo sapiens) (P03372 whole entry, looked up): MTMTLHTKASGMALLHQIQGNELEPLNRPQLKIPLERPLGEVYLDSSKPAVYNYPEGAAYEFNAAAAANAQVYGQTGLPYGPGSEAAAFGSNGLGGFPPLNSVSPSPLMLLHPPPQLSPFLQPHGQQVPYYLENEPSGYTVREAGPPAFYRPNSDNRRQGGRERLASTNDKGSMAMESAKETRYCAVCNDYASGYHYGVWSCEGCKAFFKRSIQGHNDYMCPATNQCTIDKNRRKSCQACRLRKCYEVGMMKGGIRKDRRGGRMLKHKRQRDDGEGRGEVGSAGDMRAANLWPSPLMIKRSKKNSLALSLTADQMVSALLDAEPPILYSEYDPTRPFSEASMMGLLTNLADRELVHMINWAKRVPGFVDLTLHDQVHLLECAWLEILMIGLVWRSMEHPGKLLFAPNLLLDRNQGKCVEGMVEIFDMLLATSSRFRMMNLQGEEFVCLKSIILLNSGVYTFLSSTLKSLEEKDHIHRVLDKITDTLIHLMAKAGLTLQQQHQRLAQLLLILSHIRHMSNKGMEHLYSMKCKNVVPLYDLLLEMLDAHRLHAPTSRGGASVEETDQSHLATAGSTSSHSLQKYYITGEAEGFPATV
Sequence of Aromatase (Homo sapiens) (P11511 whole entry, looked up): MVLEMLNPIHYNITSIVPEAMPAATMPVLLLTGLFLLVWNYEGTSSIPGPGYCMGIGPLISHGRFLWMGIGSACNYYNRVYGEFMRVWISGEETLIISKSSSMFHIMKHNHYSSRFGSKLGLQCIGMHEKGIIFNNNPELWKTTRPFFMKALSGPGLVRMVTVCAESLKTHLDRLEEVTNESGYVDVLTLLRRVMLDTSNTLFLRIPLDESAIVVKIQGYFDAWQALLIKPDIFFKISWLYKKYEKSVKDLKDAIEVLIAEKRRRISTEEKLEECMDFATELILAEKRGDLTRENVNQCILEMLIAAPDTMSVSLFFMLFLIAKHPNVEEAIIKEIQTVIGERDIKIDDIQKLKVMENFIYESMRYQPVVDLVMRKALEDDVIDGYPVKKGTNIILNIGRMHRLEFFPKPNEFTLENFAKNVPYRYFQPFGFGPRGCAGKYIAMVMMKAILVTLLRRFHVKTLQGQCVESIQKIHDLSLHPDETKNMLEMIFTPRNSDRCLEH

Row | Structure (SMILES) | Potency [1] | Potency [2] | Potency [3] | Potency [4] | Potency (Aromatase (Homo sapiens)) | Potency [5] | Potency [6] | Potency [7]
1 | CCC(C)(NC(=O)c1cc(Cl)c(C)c(Cl)c1)C(=O)CCl (configuration not stated) | 15.4 µM (active) | 8.69 µM (active) | 62 µM [inconclusive] (active) | inactive | 61.5 µM (active) | – | – | –
2 | O=C(O)C(F)(F)C(F)(F)C(F)(F)C(F)(F)C(F)(F)C(F)(F)C(F)(F)C(F)(F)C(F)(F)C(F)(F)F | inactive | inactive | – | inactive | inactive | inactive | – | –
3 | O=C1NCN(c2ccccc2)C12CCN(CCCOc1ccc(F)cc1)CC2 | 13.3 µM (active) | 16.8 µM (active) | 10.7 µM [inconclusive] (active) | – | 16.8 µM (active) | – | inactive | inactive
4 | CCOS(C)(=O)=O | inactive | inactive | – | inactive | inactive | inactive | inactive | –
